A selection: hits, their analogues and other compounds. The true share with any hit is near 1.8%.
Phagocyt inh: macrophage phagocytosis inhibition; J774A.1 macrophage IgG-bead phagocytosis, imaging; inhibition, % at 5 µM; 110,000 tested, 0.07% active; AID 1029;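 active means inhibition above the mean of the plate negative controls plus 5 SD, cut at about 13% in these data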;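 further: phagocytic index as fraction of beads internalized from green versus red external bead signal; plate controls were DMSO negative control for no effect and cytochalasin-D positive control for full effect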
Measles CPE: protection of cells from measles virus; Measles virus-infected cells, CPE protection, absorbance; protection (pct of control), % at 4 µM; 140,000 tested, 1.5% active; in the data active means protection mostly above about 24%, no sharp cut-off; inactive means mostly below about 26%
sdo1 growth: restores growth of sdo1-depleted yeast; S. cerevisiae sdo1-depleted JHY4D growth rescue, OD600 30 h; hits give high values; pdr5 snq2 efflux-pump mutant strain; z-score at 10 µM; 140,000 tested, 0.21% active; AID 817;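 active means z-score above 3 at both the 24 hr and the 30 hr optical density reads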;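 further: z-score against mean and SD of all compound wells on the same plate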
SDO1 rescue DR: SDO1-depleted yeast growth rescue confirmation; AID 949; 440 tested, 44% active; OD recovery (concentration not given with the values); S. cerevisiae JHY4D (SDO1-depleted) growth rescue, OD600, 30 h; hits give high values; efflux-deficient strain, SNQ2 and PDR5 mutated; shares compounds with sdo1 growth;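 active means yeast growth recovered at 30 hours, either rising with dose fitted slope above 0.001 or with average optical density gain above 0.07, some results past the limit were not filed as active; inactive means growth falling with dose or no effect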;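 further: gain in OD600 from 0 h to 30 h averaged across all seven doses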
Active calls of the source: *; x = no result given.

SMILES | Phagocyt inh | Measles CPE | sdo1 growth | SDO1 rescue DR
Cc1ccc(-c2cn(-c3ccc(SC(F)F)cc3)c3[n+]2CCC3)cc1 | -7 | 14 | 0.36 | x
CCC(CC)NC(=O)c1ccc(Cl)cc1 | -4 | 6 | 1.9 | x
CC1CCCC(NC(=O)C2CCCN2S(=O)(=O)c2cccc3nsnc23)C1C (configuration not stated) | 0 | 4 | -0.88 | x
O=c1[nH]c2ccc(Cl)cc2c(-c2ccccc2)c1N1CCN(c2ccccn2)CC1 | 0 | 16 | -1.8 | x
CSc1nn(CCc2ccncc2)c(=S)s1 | x | 3 | 0.39 | x
Cc1cc2c(c(=O)o1)C(Cc1ccccc1)C(C#N)=C(N)O2 (configuration not stated) | 0 | 17 | 0.43 | x
Cc1ccc(C(=O)COC(=O)CCC(=O)NC2CCCCC2)cc1C | -2 | 31 | 8.2* | 0.057
CCOc1ccc(-c2nc(CSCC(=O)NCCN3CCOCC3)c(C)o2)cc1 | -5 | 7 | 2.4 | 0.043
CC1=[N+](C)N(c2ccccc2)C(=O)C1N=Cc1ccc(Cl)cc1 (configuration not stated) | -1 | 10 | 0.76 | x
CCCCNC(=O)c1ccc2c(c1)N(CC)C(=O)CS2 | -1 | 1 | -0.05 | x
COC(=O)C(C)N(C(=O)c1cccc(Cl)c1)c1c(C)cccc1C (configuration not stated) | 1 | 6 | 5.6* | 0.056
CN(C)CCN(C(=O)c1ccccc1Cl)c1nc2c(Cl)cccc2s1 | -4 | 4 | -0.23 | x
CCOc1ccc2c(c1)C(c1ccc(C)cc1)=NNC(c1ccc(OC)cc1)=N2 | -2 | 4 | -1.4 | x
O=C(NCc1ccco1)C(=O)NCC1OCCCN1S(=O)(=O)c1ccccc1 (configuration not stated) | 0 | 9 | 0.85 | x
O=C(NCCN1CCOCC1)c1ccc([N+](=O)[O-])cc1[N+](=O)[O-] | 1 | 3 | 0.78 | x
CCCCn1c(N)c(N(CCOC)C(=O)CSc2nc3ccc(C)cc3[nH]2)c(=O)[nH]c1=O | -2 | 2 | -0.43 | x
COc1cc(OC)cc(C(C(=O)NC2CCCCC2)N(C(=O)c2ccno2)c2ccccc2)c1 (configuration not stated) | x | 13 | 0.68 | x
COC(=O)C(C)N(C(=O)c1cccc2ccccc12)c1c(C)cccc1C (configuration not stated) | -2 | 8 | -1.8 | x
Cc1cc(NC(=O)CSc2cn(C)c3ccccc23)no1 | 0 | 26 | -1.3 | x
O=C(NC(=S)N1CCCc2ccccc21)c1ccc(Cl)cc1 | -2 | 23 | 0.15 | x
O=C(CCS(=O)(=O)Cc1ccccc1)Nc1nc2c(s1)CCCC2 | -2 | 6 | 1.4 | x
C/C(Cl)=C\Cn1c(Nc2ccccc2)nc2c1c(=O)n(C)c(=O)n2C | -1 | 25* | -0.49 | x
COc1ccccc1NC(=O)NC(=O)N(C(C)C)S(C)(=O)=O | 0 | 1 | 0.14 | x
Cc1cc2c(c(=O)n1Cc1cccnc1)C(c1ccccc1)C(C#N)=C(N)O2 (configuration not stated) | 0 | 17 | 5.8* | 0.067
Cn1c(=O)c2c(nc(N3CCCC3)n2CC(O)CO)n(C)c1=O (configuration not stated) | -1 | 7 | 2.2 | 0.097*
COc1ccc(C2=NOC(C(=O)NCCCN3CCOCC3)C2)cc1 (configuration not stated) | 1 | 12 | -0.49 | x
N#CCN1CCN(CC(=O)Nc2ccc(OCc3ccccc3)cc2)CC1 | 0 | 8 | -0.15 | x
CC12CCC(C(=O)N(NC(=O)c3cccnc3)C1=O)C2(C)C (configuration not stated) | -5 | 16 | 6.2* | 0.058
CN1/C(=C\C(=O)c2cccc(S(=O)(=O)N3CCCCC3)c2)C(C)(C)c2ccccc21 | -7 | 4 | 0.37 | x

Screening data: PubChem BioAssay, several laboratories
